# Screening results deposited in PubChem by National Center for Advancing Translational Sciences (NCATS).
# ERK EGF inh: blocks ERK signaling stimulated by EGF | HEK293-V1b, EGF-stimulated phospho-ERK AlphaScreen | Potency, µM (series often up to 11.5 µM), for inactives: at the highest dose activity change, negative = inhibition, usual class: inhibitors | hit rate 0.41% among 130,000 | AID 1454; active means well fitted inhibition curve with a large enough effect;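 further: plate controls were stimulated vehicle wells for no effect and unstimulated vehicle basal for full effect; nearly all actives have a fitted effect of over 55% in size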
#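 Concentration-response of compounds against EGF-driven ERK phosphorylation in V1b-expressing HEK293 cells; 30 min preincubation, 5 min EGF, AlphaScreen detection; Normalized to DMSO basal and 25 nM EGF.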
# * = called active by the depositor; ! = not active in a repeat; [ ] = dose if it differs, or a comment. Many of the other results were omitted from the sample, so hits are more common in it than they were. Potency means the concentration at half of the fitted maximal effect.
SMILES,ERK EGF inh
O=C(O)c1ccc(Nc2ncnc3scc(-c4ccccc4)c23)cc1,-10%
Cc1cnc(CN2CCc3c([nH]c4ccccc34)C2CC(C)C)[nH]1 (configuration not stated),-5%
COc1cc(C(CCN2CCOCC2)c2c(OC)cc(OC)c3c2OC(=O)CC3c2ccc(N(C)C)cc2)cc(OC)c1OC (configuration not stated),-15%[57.5 µM]
COC(=O)C1=C(C)NC(C)=C(C(=O)OCCCN2CCC(c3ccccc3)(c3ccccc3)CC2)[C@H]1c1cccc([N+](=O)[O-])c1,-11%
COc1ccc(OCc2cc(C(=O)O)c(C)o2)cc1,7%[57.5 µM]
COc1cccc2c1C(=O)c1c(O)c3c(c(O)c1C2=O)C[C@@](O)(C(C)=O)C[C@@H]3O[C@H]1C[C@H](N)[C@H](O)[C@H](C)O1,25µM*!
CC1(C)CC(=O)C=C(NCCN2CCN(C(=S)NC3CCCCC3)CC2)C1,8%[57.5 µM]
COCC(=O)N1CCC2(CCN(Cc3nccs3)CC2)CC1,7%
Cc1ccc(SC[C@H](c2ccccc2)N2CCN(C)CCC2=O)cc1,-16%[57.5 µM]
CC(=O)N1CCC2(CCCN(Cc3cc(C(F)(F)F)cc(C(F)(F)F)c3)C2)CC1,-7%
CCOC(=O)N1CCc2c(sc(NC(=O)CN3CCOCC3)c2C(=O)Nc2ccccc2)C1,35µM*
COc1ccc(/C(O)=C2/C(=O)C(=O)N(c3ncccn3)C2c2ccc(OC)cc2)cc1 (configuration not stated),-3%
CCCC1/C(=N/O)CC(c2ccccc2)NC1c1ccccc1 (configuration not stated),35µM*
CCNc1ncc2nc(-c3cccc(C#N)c3)c(=O)n(C)c2n1,-16%
Cc1ccc2ncnc(Nc3cccc(C(=O)O)c3)c2c1,-3%[57.5 µM]
Cc1cc2c(Nc3ccccc3)ncnc2s1,14µM*
Cc1sc(N/N=C/c2ccco2)nc1-c1ccccc1,-10%
Cc1cc(N/N=C/c2ccc(O)cc2O)nc(-n2nc(C)cc2C)n1,-3%
Nc1ccc(N=Nc2ccccc2)c2ccccc12,18µM*
CN1Cc2c(N)cccc2[C@H](c2ccccc2)C1,3%[25.7 µM]
Cc1nc2ccccc2nc1OCc1ccccc1,-3%
C(=N\Nc1nc(-c2ccccc2)cs1)/c1ccncc1,-3%
COc1ccc(CNc2ncncc2-c2ccc3c(c2)OCO3)c(OC)c1,25%
Nc1ccc(SC(F)(F)F)cc1,19%
CCN1/C(=C\C=C(C(C)=O)C(C)=O)Sc2ccccc21,2%
SMILES,ERK EGF inh
CN(C)c1ccc(C(c2ccc(N(C)C)cc2)c2ccc([N+](=O)[O-])cc2)cc1,14µM*
c1cc2c(cc1C1CCCCC1)c1c3n2CCCNC3CCC1 (configuration not stated),28µM*
Cc1ccc(S(=O)(=O)Nc2cnc3ccccc3c2)cc1,-3%
C(=N\N1CCN(Cc2ccccc2)CC1)/c1ccccc1,10%[57.5 µM]
COc1ccc2[nH]cc(CCNc3nc(-c4ccc(C(=O)N(C)C)cc4)nc4ccccc34)c2c1,12%
COc1ccc(N2C(=O)/C(=C3/C=CC=CN3C)SC2=S)cc1,-2%
O=C(O)C1Cc2c([nH]c3ccccc23)C(c2coc3ccccc3c2=O)N1 (configuration not stated),4%
Cc1cn(C2OC(COC(=O)c3ccccc3)C(OC(=O)c3ccccc3)C2OC(=O)c2ccccc2)c(=O)[nH]c1=O (configuration not stated),8%
CC(=O)c1ccccc1OC(=O)CCN1C(=O)c2ccccc2C1=O,2%
N[C@H](Cc1cc(I)c(Oc2cc(I)c(O)c(I)c2)c(I)c1)C(=O)O,4%[25.7 µM]
COc1ccc(OC)c(C(=O)Cn2nnc(-c3ccc(N4CCOCC4)cc3)n2)c1,2%[57.5 µM]
COc1ccc(-c2cc(C(F)F)n3ncc(C(=O)Nc4cc(C)on4)c3n2)cc1,28µM*
c1ccc(-c2ccc(N3CC4(CCNCC4)C3)cc2)cc1,20µM*
COc1cc2ncnc(NCc3ccc(Cl)cc3)c2cc1OC,2.2µM*
COc1cccc2c1CCC1CC(=O)CC[C@@]21C (some centres not stated),18%
COc1cc(/C=C2/C(=O)NN(c3cccc(C)c3)C2=O)ccc1OC(=O)c1ccco1,25µM*
Cc1onc(-c2ccccc2)c1CNC(=O)C1COc2ccccc2O1 (configuration not stated),0%[57.5 µM]
CC1CCN(S(=O)(=O)c2ccccc2[N+](=O)[O-])CC1,-2%
Cc1ccc2ncnc(NCCCCCC(=O)O)c2c1,-10%[57.5 µM]
O=C(NC(C(=O)N/N=C/c1cccnc1)c1n[nH]c(=O)c2ccccc12)c1ccccc1 (configuration not stated),3%[57.5 µM]
c1cncc(CNc2ncnc3ccc(-c4cccnc4)cc23)c1,11%
CNc1ncc(C(=O)c2ccc(-c3ccccc3)cc2)s1,-11%[57.5 µM]
Nc1cc(C(=O)O)c(N)c2c1C(=O)c1ccccc1C2=O,28µM*
COc1nc(Nc2ccc([N+](=O)[O-])cc2)nc(NC2CCCCC2)n1,0%
O=C1C(NS(=O)(=O)c2ccc(Cl)cc2)=C(N2CCCCC2)C(=O)c2ccccc21,14µM*
SMILES,ERK EGF inh
Cc1ccc(Sc2nc3ccc(C)cn3c(=O)c2/C=N/O)cc1,-4%
CN(C)Cc1ccccc1-c1ccc2ncnc(NC3CCNCC3)c2c1,23%
C=C[C@@]1(C)CC(=O)[C@@]2(O)[C@@]3(C)[C@@H](O)CCC(C)(C)[C@@H]3[C@H](OC(=O)CCN(C)C)[C@H](OC(C)=O)[C@@]2(C)O1,-1%
COc1cc(/C=C2/S/C(=N/S(=O)(=O)Cc3ccccc3)NC2=O)c([N+](=O)[O-])cc1OC,7%[57.5 µM]
CCOC(=O)C1CCN(C(=O)c2ccccc2NS(=O)(=O)c2ccc(F)c(F)c2)CC1,9%
CCn1cnc2c(oc3ccccc32)c1=O,-3%
O=C(Nc1cccc(Cl)c1)c1cccc(Oc2ccc([N+](=O)[O-])cc2Cl)c1,-4%
Cc1ccc2c(c1)c1c3n2CCCNC3CCC1 (configuration not stated),-15%[57.5 µM]
O=C(CCNC(=O)c1ccccc1Cl)Nc1cc(C(F)(F)F)ccc1Cl,0%
Cc1ccc(OCC(=O)NNC(=O)CSc2ncnc3sc(C)c(C)c23)cc1,-1%
O=C(Nc1ccc(Cl)c(Cl)c1)Nc1cc(C(=O)NC2CC2)ccc1Cl,28µM*
CSc1ccccc1NC(=O)Nc1ccccc1Cl,3%[57.5 µM]
CC(C)c1ccc(NC(=O)C2CC(=O)Nc3nc4ccccc4n32)cc1 (configuration not stated),-9%[57.5 µM]
CCN(CC)CCn1c(-c2ccccc2)nc2c(NCc3ccccc3)nc(C)nc21,5%
CNC(=O)[C@H]1O[C@H](n2cnc3c(NCc4cccc(I)c4)nc(Cl)nc32)[C@@H](O)[C@@H]1O,-2%
CC(=O)N[C@H]1[C@@H](O[C@@H](C)C(=O)O)[C@H](O)[C@H](CO)O[C@@H]1O,-10%[25.7 µM]
COc1c(-c2coc3cc4c(cc3c2=O)CC(OC(C)=O)C(C)(C)O4)ccc2c1C=CC(C)(C)O2 (configuration not stated),47%
CC(CCc1ccccc1)NCC#N (configuration not stated),-6%[57.5 µM]
